HCV inh: qHTS Assay for Inhibitors of Hepatitis C Virus (HCV); Huh7.5.1 HCVcc-Cre infection, luciferase reporter, 44 h; Potency, µM (highest dose often 41.8 µM), usual class: inhibitors; actives 3.4% (n = 340,000); active = well fitted inhibition curve with a large enough effect; inconclusive = small, poorly fitted or top-dose-only effect, or another doubt; inactive = no such curve, though single readings can be large or run the other way
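Cells (1,000/well) were plated 4 h before compound, then infected with HCVcc-Cre virus (~0.5 moi). After 44 h further culture, infection was read as luciferase luminescence following a 15 min substrate incubation at room temperature.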
HCMV antiviral: qHTS Assay for inhibitors of the human cytomegalovirus (HCMV); HFF cells, HCMV-luciferase reporter, 72 h; active compounds read low; activity change, negative = inhibition, % at 57.5 µM; actives 4.5% (n = 410,000); AID 1259415, 2018; in the data active = activity change below about -60%; inconclusive = no clear call, values can overlap the other calls; inactive = above about -39%
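Two-dose cell screen: HFF monolayers treated with compounds and infected with luciferase-expressing HCMV at 1 PFU/cell, 72 h at 37C, then lysed for luciferase measurement.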
LASV entry inh: qHTS for Inhibitors of binding or entry into cells for Lassa Virus. Lassa virus pseudotype entry inhibition, cell reporter. Potency, µM (series often up to 37.9 µM), most hits filed as inhibitors. actives 1.2% (n = 300,000); calls by dose curve; tested in HEK293 cells; also: nearly all actives have a fitted effect of over 50% in size
Marburg entry inh: qHTS for inhibitors of binding or entry into cells for Marburg Virus | actives 1.8% (n = 300,000) | AID 540276, 2011 | Marburg virus pseudotyped entry inhibition, cell reporter | Potency, µM (doses to about 37.8 µM), most hits filed as inhibitors; calls by dose curve; tested in HEK293 cells
FMDV inh: High Throughput Screening for Foot and Mouth Disease Virus Antivirals | FMDV antiviral cell-based qHTS | Potency, µM (doses to about 57.9 µM), actives largely listed as inhibitors | actives 1.2% (n = 410,000); calls by dose curve; tested in HEK293T cells; also: read-out not given here; nearly all actives have a fitted effect of over 45% in size
A number is an active result; – = inactive; ? = inconclusive; · = not tested or not shown; ! = not confirmed by another sample; [ ] = another dose, or the depositor's remark. Only some compounds are listed: those with a hit (about 7.9% of all), similar ones and a draw of the others.

SMILES	HCV inh	HCMV antiviral	LASV entry inh	Marburg entry inh	FMDV inh
CN(C)C(=O)N1CCN(c2nc(-c3ccccc3)cs2)CC1	–	–	·	·	–
COc1ccc2c3c(c(=O)oc2c1)[C@H]1O[C@](c2ccsc2)(Cc2ccccc21)O3	·	·	·	–	·
CC(=O)c1cn(CC(=O)NCCc2c[nH]c3ccccc23)c2ccccc12	10µM	–	·	·	?
COc1ccc(N2CCN(CCCNC(=O)c3ccc4nc(Cc5ccccc5)oc4c3)CC2)cc1	·	-60	?	·	25µM
Cc1cc(=O)oc2cc(NC(=O)c3cc4ccccc4o3)ccc12	–	–	·	–	·
CCN(CC)CCNc1nc(-c2ccc(OC)cc2)c(-c2ccc(OC)cc2)s1	?	–	·	·	–
O=C(Nc1cccc(-c2nc3cc(Cl)ccc3o2)c1)c1cc([N+](=O)[O-])ccc1N1CCOCC1	·	-63.1	–	–	–
COc1ccc(/C=N/NC(=O)CCn2c3ccccc3c3ccccc32)cc1O	6.3µM	–	?	?	·
O=C(CN1C=NS(=O)(=O)c2ccccc21)Nc1ccc(Br)cc1	·	–	–	·	–
COc1ccc2nc(C)cc(NCCN3CCOCC3)c2c1	–	–	–	–	–
CCc1nc2ccc(C(=O)Nc3ccc(OC)c(OC)c3)cn2c1N(C)Cc1ccc(OC)cc1	·	–	·	·	–
CCc1ccc(CNCc2c(C(=O)O)n(Cc3cccc(F)c3)c3cc(OC)ccc23)cc1	·	?	?	·	–
COC(=O)c1cc(OC)c(OC)c(OC)c1NC(=O)c1cc(=O)n(C)c(=O)n1C	·	–	–	–	–
C=CCC1C=CCC(CC=C)N1C(=O)c1ccccc1[N+](=O)[O-] (stereo not drawn)	17.8µM	–	?	?	–
COc1cnc(SC)nc1Nc1ccc(C#N)cc1	22µM	–	·	·	–
O=C(Oc1ccc(/C=N/Nc2ccccc2)cc1)c1ccccc1	–	–	–	–	–
CC(C)c1ccc(NC(=O)N2CCN(c3ccc(Cl)c(Cl)c3)CC2)cc1	·	-79.3	–	?	?
CS(=O)(=O)c1nc(S(=O)(=O)c2ccc(Cl)cc2)c(N2CCN(CCO)CC2)s1	–	-63	·	·	–
COc1ccc(-c2csc(-c3nc(-c4ccc(Br)s4)cs3)n2)cc1F	·	–	–	–	–
CCOc1cc(NC(=S)NCC2CCCO2)c(OCC)cc1NC(=O)c1cccc(C)c1 (stereo not drawn)	?	–	?	1.64µM	3.16µM
COC12C(COC(N)=O)C3=C(C(=O)C(C)=C(N)C3=O)N1CC1C2N1C (stereo not drawn)	?	-105	·	·	–
CCOc1ccccc1CNC(=O)CCc1cn(Cc2ccc(Cl)cc2)c2ccccc12	·	?	–	·	–
O=C(COc1ccccc1Cl)NCC(c1cccs1)N1CCOCC1 (stereo not drawn)	?	?	–	–	–
COc1ccc(OC)c(NC(=O)CCCc2nnc3n(C(C)C)c(=O)c4sccc4n23)c1	·	–	–	·	–
CN(Cc1ccccc1)c1ccc(-c2nc(-c3ccncc3)no2)cc1[N+](=O)[O-]	·	–	–	–	–
SMILES	HCV inh	HCMV antiviral	LASV entry inh	Marburg entry inh	FMDV inh
CCC(NC(=S)NCc1ccc(F)cc1)c1ccc(C(C)C)cc1 (stereo not drawn)	?	-97.2	·	·	–
COc1ccc(C(=O)NCCN(C)C)c2nc3ccccc3cc12	?	-100	?	1.3µM	–
CSc1ccc(/C=N/NC(=O)c2ccccc2Cl)cc1	?	–	8.9µM	?	–
COC(=O)c1c(NC(=O)C2COc3ccccc3O2)sc2c1CCN(C(C)=O)C2 (stereo not drawn)	?	–	?	–	35µM
CCOC(=O)C(C(C)=O)c1c(Br)c(O)c(O)c2c(C(=O)c3ccc(C)cc3)coc12 (stereo not drawn)	·	-96	–	2.3µM!	–
CCOCCCNC(=O)C(c1ccccc1)N(Cc1cccs1)C(=O)c1ccccc1O (stereo not drawn)	?	–	?	?	–
Cc1cc(Br)ccc1SCC(=O)OCC(O)=C(C#N)c1nc2ccccc2[nH]1	–	–	–	?	–
COc1cccc(C(=O)Nc2nc3c(s2)CCCC3)c1	·	–	–	–	–
Cc1ccc2nc(Cl)c(-c3ccccc3)cc2c1	–	–	?	–	–
CSc1ncccc1C(=O)NC1CCCc2c1cnn2-c1ccc(C)c(C)c1 (stereo not drawn)	8.9µM	–	–	?	28µM
CCCCOC(=O)c1ccc(NC(=O)Nc2ccc(OC)c(OC)c2)cc1	–	–	–	–	–
COc1cc(/C=C/c2nnc3c4ccccc4ncn23)cc(OC)c1OC	2.24µM	–	?	?	–
COc1ccc(N2CCN(Cc3cc(=O)oc4cc(-c5ccccc5)c(O)cc34)CC2)cc1	–	-80	–	?	–
CCN(CC)c1ccccc1	–	–	·	–	–
O=C1Cc2c([nH]c3ccc([N+](=O)[O-])cc23)-c2ccccc2N1	?	-98	–	–	–
COc1ccc(Nc2nc(C)nc(N)c2S(=O)(=O)c2ccccc2)cc1	·	–	–	–	–
Cc1nnc(NC(=O)c2cc(S(=O)(=O)N3CCCCC3)ccc2Cl)s1	11.2µM	–	–	–	–
Cn1c(=O)c2c(-c3ccc(Br)cc3)n(Cc3ccc(F)cc3)cc2n(C)c1=O	·	?	–	–	?
Cc1cc(C)c(NC(=O)CSc2nc(C)cc(C)c2C#N)c(C)c1	·	–	–	–	–
CCOc1ccc2ncc3c(-c4ccccc4)nn(CC(=O)Nc4cccc(F)c4)c3c2c1	·	–	–	·	–
Cn1cnnc1Sc1ccc(CN2CCOc3ccc(C4=Cc5ccccc5CC4)cc3C2)o1	·	·	·	·	–
Cc1ccc(CN(C(=O)COc2ccc(Cl)cc2Cl)C2CCS(=O)(=O)C2)o1 (stereo not drawn)	·	–	–	–	–
CC(C)N(c1ccccc1)c1ccc(NC(=O)CCl)cc1	?	-61	·	·	40µM
Cc1nnc(NC(=O)CSc2ncnc3c2cnn3-c2ccccc2C)s1	–	–	–	–	·
Cc1ccc(C)c(N2CCN(C(=O)c3cc4c(=O)n(Cc5cccs5)ccc4nc3C)CC2)c1	·	–	?	·	–
Cc1cc(OCCN2CCCCC2)nc2ccccc12	?	–	–	?	–
CCCCCN1C(=O)c2ccccc2[C@@]2(C(=O)OCC)Cc3cc(OC)ccc3[C@@H]12	·	-109	·	·	10µM
